Out of some 320,000 compounds screened, about 1,100 (0.34%) were called active.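 How the source made its calls: active means GFP response vs DMSO above a set limit, about the screen mean plus 3 SD (cut at about 150% in these data); inconclusive means under 70 cell events counted for the yeast strain; inactive means the rest.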 Many of the other results were omitted from the sample, so actives are more common in it than they were.

The assay is described as follows: modulators of LAP4-GFP expression in yeast, primary screen, S. cerevisiae, multiplex flow cytometry, MLPCN library (AID 2023). To be noted: 3 h, at 10 µM, hits give high values. A general note: Flow cytometry measures light scatter and fluorescence of single cells or particles in a stream.
With `CN(C)C(=O)NC(O)C(Cl)(Cl)Cl` (stereo not given), the GFP response vs DMSO was 108% (inactive).

On to `NCCc1c[nH]c2ccc(O)cc12`, for which the GFP response vs DMSO was 307% [may fluoresce violet] (active).

For `COc1ccc(C2N3CC(C)(C)CN23)cc1` (stereo not given), the GFP response vs DMSO was 95% [median GFP as percent of DMSO wells] (inactive).

With `O=C(Cc1ccccc1)N1CCN(C2CCCCCC2)CC1`, the GFP response vs DMSO is 95.7% (inactive).

Consider `COc1ccc(N2C(=O)/C(=C/c3ccco3)C(=O)NC2=S)cc1`, for which the GFP response vs DMSO was 170% (active).

On to `C/C(CCc1c[nH]c2ccccc12)=N\O`, for which the GFP response vs DMSO is 102% (inactive).

On to `COc1ccc(CN2C(=O)NC(=O)/C(=C\c3ccc(OC)c(OC)c3OC)C2=O)cc1`, for which the GFP response vs DMSO is 109% (inactive).

Turning to `CC1CCC(N(C)C2CCN(C)CC2)CC1` (stereo not given), the GFP response vs DMSO was 94.4% (inactive).

Turning to `O=C1NC(=O)N(CCc2ccc(F)cc2)C(=O)/C1=C/C=C/c1ccccc1`, the GFP response vs DMSO was 111% (inactive).

`CNCC[C@H](Oc1ccc(C(F)(F)F)cc1)c1ccccc1`: the GFP response vs DMSO is 106% (inactive).

Take `O=C1NC(=O)N(Cc2ccco2)C(=O)/C1=C\c1ccc(-c2ccc(F)cc2)o1`: the GFP response vs DMSO was 182% (active).

`O=C1NC(=O)N(Cc2ccco2)C(=O)/C1=C\c1cccn1CCOc1ccccc1`: the GFP response vs DMSO is 111% (inactive).

With `COc1cccc(N2C(=O)NC(=O)/C(=C\c3cn(C)c4ccccc34)C2=O)c1`, the GFP response vs DMSO was 104% (inactive).

For `Cc1ccc(S(=O)(=O)N(C)c2ccc(C(=O)NCC3(N(C)C)CCCCC3)cc2)cc1`, the GFP response vs DMSO was 91.7% (inactive).

Take `Cc1cccc2c(CCN)c[nH]c12`: the GFP response vs DMSO was 105% (inactive).

For the origin of these results see PubChem BioAssay AID2023 (NMMLSC, 2009).
